# Results published in publication PMC5540273 (PLoS ONE, 2017).
# Where “and” joins values, the source holds several entries; their conditions need not be identical. Equal values may be shown once. Read-outs that look alike come from different tables or passages of the source.
# Columns and labels:
# [1] = tested on: TLK2; conditions: concentration: 1 μM, replicates: in singlicate, n = 1
# [2] = tested on: TNIK; conditions: concentration: 1 μM, replicates: in singlicate, n = 1
# [3] = tested on: TNK1; conditions: concentration: 1 μM, replicates: in singlicate; n = 1
# [4] = tested on: TNK2; conditions: concentration: 1 μM, replicates: in singlicate, n = 1
# [5] = tested on: TNNI3K; conditions: concentration: 1 μM, replicates: in singlicate, n = 1
# [6] = tested on: T1, TRKA; conditions: concentration: 1 μM, replicates: in singlicate, n = 1
# T1 construct: gene NTRK1
# [7] = tested on: TRKB; conditions: concentration: 1 μM, replicates: in singlicate, n = 1
# [8] = tested on: T2, TRKC; conditions: concentration: 1 μM, replicates: in singlicate, n = 1
# T2 construct: gene NTRK3
# [9] = tested on: TRPM6; conditions: concentration: 1 μM, replicates: in singlicate; n = 1
# [10] = tested on: TSSK1B; conditions: concentration: 1 μM, replicates: in singlicate, n = 1
# 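Note: KINOMEscan kinase panel screen.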
SMILES,%Inh [1],%Inh [2],%Inh [3],%Inh [4],%Inh [5],%Inh [6],%Inh [7],%Inh [8],%Inh [9],%Inh [10],%Inh ([1]; 1 µM),%Inh ([2]; 1 µM),%Inh ([4]; 1 µM),%Inh ([5]; 1 µM),%Inh ([6]; 1 µM),%Inh ([7]; 1 µM),%Inh ([8]; 1 µM),%Inh ([10]; 1 µM)
CC(C)Oc1ccc2c(-c3ccnc(Nc4ccc(N5CCN(C)CC5)cc4)n3)cnn2n1 [GW696155],95.1%,32%,60%,46%,9%,54%,39%,42%,43%,79%,,,,,,,,
Cc1nnc(-c2ccc(C)c(-c3ccc(C(=O)Nc4ccc(NS(C)(=O)=O)cc4)cc3)c2)o1 [GW702865],4%,0%,0%,3%,0%,23%,0%,26%,7%,15%,,,,,,,,
COc1ccc(Nc2ncc(C#N)c(Nc3ccccc3C(N)=O)n2)cc1N1CCN(C)CC1.Cl [GSK1558669],99.6%,99.3%,100%,94.8%,82%,100%,94.8%,94.6%,46%,89%,,,,,,,,
CC(C)(C)n1cnc2c(N)ncnc21 [SKF-97359],2%,0%,16%,40%,0%,74%,47%,18%,3%,0%,,,,,,,,
Cl.Oc1cccc(Nc2ccnc3cc(-c4ccncc4)ccc23)c1 [GW494601],9%,86%,72%,16%,33%,68%,11%,25%,0%,0%,,,,,,,,
Fc1ccc(-c2nn3c(OCC(F)(F)F)cccc3c2-c2ccncc2)cc1 [GW514784],0%,29%,0%,18%,0%,15%,37%,25%,0%,0%,,,,,,,,
O=C(NCCCN1CCOCC1)c1cccc(Nc2nccc(Nc3ccc(Oc4ccccc4)cc3)n2)c1 [GW663929],21%,3%,66%,19%,74%,8%,0%,0%,52%,0%,,,,,,,,
O=c1cc(N2CCOCC2)nc2n(Cc3cccc(Cl)c3Cl)c(C3CC3)nn12 [GSK2358994],0%,10%,0%,5%,0%,1%,0%,0%,0%,0%,,,,,,,,
Nc1nc(-c2ccc3c(N)n[nH]c3c2)cc(N2CCCC2)n1 [GSK2227430],0%,0%,0%,0%,0%,0%,0%,0%,0%,0%,,,,,,,,
Cc1cccc(-c2nc(Nc3ccc4ncsc4c3)c3ccccc3n2)n1 [GW867588],0%,15%,39%,0%,1%,14%,0%,0%,0%,0%,,,,,,,,
O=C(NCCNc1ccnc(Nc2ccc(F)cc2)n1)c1cc2ccccc2s1 [GSK1379874],0%,0%,0%,7%,0%,0%,4%,38%,11%,0%,,,,,,,,
NCCNS(=O)(=O)c1ccc(-c2ccnc3[nH]ccc23)cc1 [GSK977617],,,0%,,,,,,0%,,37% and 34%,61% and 55%,4% and 6%,13% and 5%,100% and 97.9%,89% and 82%,80% and 63%,56% and 46%
CCn1cnc2c(N)ncnc21 [GW345098],0%,17%,7%,10%,4%,24%,0%,7%,81%,20%,,,,,,,,
Cc1c(Cn2c(C)nn3c(=O)cc(N4CCOC(C)C4)nc23)cccc1C(F)(F)F (stereo not drawn) [GSK2344444],0%,0%,9%,7%,0%,0%,0%,0%,6%,17%,,,,,,,,
COc1cc2c(cc1OCCN1CCN(C)CC1)ncc1c3ccc(C#N)cc3[nH]c21,0%,91%,8%,0%,2%,99.8%,97.2%,83%,0%,34%,,,,,,,,
CSc1ccc(-c2cc3ncnc(SCC(=O)O)c3s2)cc1,0%,3%,57%,14%,0%,0%,0%,0%,0%,0%,,,,,,,,
O=C1Cc2cc(Nc3nc(NCc4cccc(S(=O)(=O)C(F)(F)F)c4)ncc3C(F)(F)F)ccc2N1,3%,0%,0%,10%,0%,17%,0%,10%,0%,19%,,,,,,,,

SMILES,%Inh [1],%Inh [2],%Inh [3],%Inh [4],%Inh [5],%Inh [6],%Inh [7],%Inh [8],%Inh [9],%Inh [10],%Inh ([1]; 1 µM),%Inh ([2]; 1 µM),%Inh ([4]; 1 µM),%Inh ([5]; 1 µM),%Inh ([6]; 1 µM),%Inh ([7]; 1 µM),%Inh ([8]; 1 µM),%Inh ([10]; 1 µM)
Fc1ccc(-c2ncn(CCCN3CCOCC3)c2-c2ccccn2)cc1 [SB-211742],0%,0%,24%,0%,0%,0%,0%,0%,0%,0%,,,,,,,,
Cc1cccc(Cn2ccn3c(=O)cc(N4CCOCC4)nc23)c1 [GSK2297542],5%,0%,0%,23%,2%,0%,0%,12%,33%,0%,,,,,,,,
Cn1ccc2ncnc(Oc3ccc(NC(=O)Nc4ccncc4)c(Cl)c3)c21,0%,0%,0%,0%,0%,0%,0%,0%,0%,0%,,,,,,,,
[2H]C([2H])(c1cccc(C(F)(F)F)c1C)n1ccn2c(=O)nc(N3CCOCC3)cc12 [GSK2336394],0%,0%,4%,7%,0%,0%,0%,0%,53%,0%,,,,,,,,
CN(C(=O)c1ccc(-c2cc(-c3c[nH]nc3-c3ccccn3)ccn2)cc1)C1CCOCC1 [GW810083],0%,23%,0%,0%,0%,38%,41%,17%,0%,0%,,,,,,,,
O=c1cc(N2CCOCC2)nc2n(Cc3cccc(F)c3)ccn12 [GSK2297430],0%,0%,0%,18%,0%,54%,27%,6%,0%,12%,,,,,,,,
COC(=O)Nc1nc2cc(Oc3ccc(NC(=O)Nc4cc(F)ccc4F)cc3)ccc2[nH]1.Cl [GW701424],3%,0%,0%,11%,81%,5%,68%,76%,0%,0%,,,,,,,,
CC(=O)Nc1ccc(COc2ccc(Nc3ccnc4cc(-c5ccccn5)ccc34)cc2)cc1.Cl [GW440148],25%,0%,6%,37%,2%,14%,11%,25%,42%,1%,,,,,,,,
CN1c2ccc(NCc3ccc(F)cc3)cc2-c2c(cnn2C)S1(=O)=O,0%,38%,35%,0%,2%,0%,0%,2%,0%,0%,,,,,,,,
Cn1cc(-c2ccc3c(c2)CCN3C(=O)Cc2ccccc2Cl)c2c(N)ncnc21 [GSK2608885],0%,69%,100%,74%,64%,42%,0%,0%,33%,17%,,,,,,,,
N#Cc1c(N2CCOCC2)sc(-c2ccn[nH]2)c1-c1ccc(Cl)cc1,0%,0%,0%,0%,0%,12%,6%,8%,0%,0%,,,,,,,,
COc1cc2ncn(-c3cc(OCc4sccc4Cl)c(C(N)=O)s3)c2cc1OC [GSK448459],0%,74%,0%,24%,0%,47%,25%,14%,0%,1%,,,,,,,,
COc1ccc(COc2cc(-n3cnc4ccccc43)sc2C(N)=O)cc1 [GSK1024304],0%,51%,8%,3%,0%,0%,0%,19%,4%,0%,,,,,,,,
CCCCCc1nc2c(N)ncnc2n1CCCCC [SKF-97255],20%,0%,19%,0%,0%,0%,0%,0%,13%,0%,,,,,,,,
COc1cc2c(cc1OC[C@@H](O)CO)ncc1c3ccc(C#N)cc3[nH]c21,0%,64%,36%,0%,0%,98.8%,90%,66%,0%,3%,,,,,,,,
CCc1nc(-c2cccc(C)c2)c(-c2ccnc(NCc3ccccc3)c2)s1,0%,24%,0%,0%,0%,0%,0%,0%,0%,22%,,,,,,,,
